A number with no mark means an inactive call. Inconclusive results are not listed. Where a call stands in place of a potency, no number is given. Active and inactive are the calls of the source. Unless noted, the call rests on the fitted dose curve; in most records, active means well fitted curve in the direction sought with a large enough effect in the repeat runs; inconclusive means weak or mixed curves; inactive means no such curve, though single readings can be large; an effect the other way counts as inactive or inconclusive.
Columns and labels:
[1] = qHTS assay to identify small molecule antagonists of the estrogen receptor alpha (ER-alpha) signaling pathway using the BG1 cell line in the presence of 0.1 nM 17-beta-estradiol - cell viability counter screen (AID 1259241); further: nearly all actives have a fitted effect of over 40% in size
In short: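 Measures cytotoxicity alongside the ER-alpha antagonist readout: VM7Luc4E2 cells, charcoal-stripped serum, 0.1 nM 17beta-estradiol final, 22 hr compound incubation at 37C, CellTiter-Fluor fluorescence.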

[2] = qHTS assay to identify small molecule antagonists of the androgen receptor (AR) signaling pathway using the MDA cell line in the presence of 0.5 nM R1881 - cell viability counter screen (AID 1259242); further: nearly all actives have a fitted effect of over 45% in size
In short: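 Fluorescence from CellTiter-Fluor, which reports protease activity of live cells, was read 30 min after reagent addition to MDA-kb2 cells that had been incubated 16 hr with compound and 0.5 nM R1881.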

[3] = target: Estrogen receptor (Homo sapiens) (UniProt P03372); test: qHTS assay to identify small molecule antagonists of the estrogen receptor alpha (ER-alpha) signaling pathway using the BG1 cell line in the presence of 0.1 nM 17-beta-estradiol (AID 1259244); further: nearly all actives have a fitted effect of over 50% in size; further: potency means the concentration at half of the fitted maximal effect
Estrogen receptor (Homo sapiens), sequence (P03372 whole entry, looked up): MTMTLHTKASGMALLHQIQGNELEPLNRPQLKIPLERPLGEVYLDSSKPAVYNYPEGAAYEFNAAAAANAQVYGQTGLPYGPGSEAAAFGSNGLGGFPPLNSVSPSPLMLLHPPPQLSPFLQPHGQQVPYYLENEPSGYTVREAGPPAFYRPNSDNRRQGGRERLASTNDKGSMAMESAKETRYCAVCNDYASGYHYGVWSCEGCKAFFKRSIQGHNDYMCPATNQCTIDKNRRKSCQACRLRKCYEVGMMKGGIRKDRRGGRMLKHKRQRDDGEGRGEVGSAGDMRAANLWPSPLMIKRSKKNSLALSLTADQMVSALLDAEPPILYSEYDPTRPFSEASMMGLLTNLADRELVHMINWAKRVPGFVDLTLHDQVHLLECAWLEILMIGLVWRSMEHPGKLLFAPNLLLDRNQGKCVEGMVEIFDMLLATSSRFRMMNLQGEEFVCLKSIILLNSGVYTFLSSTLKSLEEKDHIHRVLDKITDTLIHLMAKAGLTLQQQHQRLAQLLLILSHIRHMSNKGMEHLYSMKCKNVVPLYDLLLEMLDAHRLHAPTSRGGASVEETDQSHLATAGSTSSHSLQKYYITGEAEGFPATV
In short: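 Quantitative high-throughput screen in VM7Luc4E2 cells: compound plus 0.1 nM E2 (final), 22 h, 37C, 5% CO2; ONE-Glo added, 30 min room temperature, luminescence measured.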

[4] = qHTS assay to identify small molecule phospholipidosis (PLD) inducers (AID 1259344; active means well fitted curve in the direction sought with a large enough effect; an effect the other way counts as inactive or inconclusive)
In short: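 HepG2 cells on collagen I, attached 4 h at 37 C, were co-treated with compound and LipidTOX Red dye for 24 h at 37 C, then fixed with paraformaldehyde plus Hoechst 33342 and imaged by high-content microscopy for phospholipid accumulation.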

[5] = qHTS assay to identify small molecule HDAC inhibitors (AID 1259364); further: top concentration of the series differs between compounds; nearly all actives have a fitted effect of over 45% in size
In short: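 Endogenous HDAC class I/II activity was measured in wild-type HCT-116 cells by HDAC-Glo luminescence after 2 h compound treatment.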

[6] = qHTS assay to identify small molecule HDAC inhibitors - cell viability counter screen (AID 1259365); further: series mostly up to about 92 µM; nearly all actives have a fitted effect of over 50% in size
In short: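 Following a 2hr exposure of overnight-plated wild-type HCT-116 cells to DMSO-delivered compounds, CellTiter-Glo was added and luminescence recorded after 30min at room temperature.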

[7] = qHTS assay to identify small molecule agonists of the sonic hedgehog signaling (Shh) pathway - cell viability counter screen (AID 1259366); further: nearly all actives have a fitted effect of over 50% in size; further: potency means the concentration at half of the fitted maximal effect
In short: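 After a 4hr attachment at 37C, NIH/3T3 cells bearing an integrated Gli1-driven luciferase reporter were dosed with compounds. Treatment lasted 24hr, with the final hour including CellTiter-Fluor for a fluorescence viability measurement.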

[8] = qHTS assay to identify small molecule antagonists of the sonic hedgehog signaling (Shh) pathway - cell viability counter screen (AID 1259367); further: nearly all actives have a fitted effect of over 55% in size; further: potency means the concentration at half of the fitted maximal effect
In short: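 NIH/3T3-derived Gli1-Luc reporter cells (2,000 per well) rested 4 hr at 37 C, then received DMSO compounds plus conditioned medium. After 23 hr of treatment, CellTiter-Fluor was added for 1 hr at 37C and fluorescence read.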

[9] = qHTS assay to identify small molecule agonists of the sonic hedgehog signaling (Shh) pathway (AID 1259368; calls by dose curve;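 further: NIH/3T3-derived 3T3Gli1-Luc cells carrying a stable Gli1-driven firefly luciferase reporter; series mostly up to about 92 µM; nearly all actives have a fitted effect of over 15% in size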)
In short: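 Luminescent signal was taken as a measure of Gli1-controlled luciferase expression in stably transfected NIH/3T3-derived cells that had been treated for 24 hr with compounds delivered in DMSO.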

[10] = qHTS assay to identify small molecule antagonists of the sonic hedgehog signaling (Shh) pathway (AID 1259369; calls by dose curve; further: nearly all actives have a fitted effect of over 45% in size; further: potency means the concentration at half of the fitted maximal effect)
In short: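 Screening used 3T3Gli1-Luc cells at 2,000 per well, compounds delivered in DMSO, and conditioned medium as agonist stimulus; plates incubated 24hr at 37 C and 5% CO2 before a 30min luciferase step.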

[11] = target: Estrogen receptor beta (Homo sapiens) (UniProt Q92731); test: qHTS assay to identify small molecule agonists of the estrogen receptor beta (ER-beta) signaling pathway (AID 1259377; active means well fitted activation curve with a large enough effect in the signal ratio in the repeat runs, not every such curve was filed as active; the % refers to the signal ratio)
Estrogen receptor beta (Homo sapiens), sequence (Q92731 whole entry, looked up): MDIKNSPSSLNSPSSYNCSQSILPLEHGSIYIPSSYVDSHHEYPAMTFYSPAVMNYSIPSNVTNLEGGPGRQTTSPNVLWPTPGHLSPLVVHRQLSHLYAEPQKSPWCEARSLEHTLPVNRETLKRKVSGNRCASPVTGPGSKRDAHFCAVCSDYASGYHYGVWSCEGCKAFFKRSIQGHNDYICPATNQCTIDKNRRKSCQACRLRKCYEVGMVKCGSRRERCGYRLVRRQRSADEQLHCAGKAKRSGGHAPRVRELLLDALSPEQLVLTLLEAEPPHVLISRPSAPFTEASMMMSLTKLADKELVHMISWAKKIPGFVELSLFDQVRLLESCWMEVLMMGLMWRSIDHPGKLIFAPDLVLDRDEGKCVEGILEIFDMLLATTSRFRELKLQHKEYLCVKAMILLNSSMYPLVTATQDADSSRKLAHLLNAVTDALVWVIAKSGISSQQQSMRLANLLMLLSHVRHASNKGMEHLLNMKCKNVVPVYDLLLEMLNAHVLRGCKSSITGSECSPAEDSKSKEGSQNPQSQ
In short: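 In HEK293T cells bearing a UAS-beta-lactamase reporter under ER-beta control, DMSO-delivered compounds were incubated for 16 hr at 37C. Activity was detected as fluorescence 2 hours after LiveBLAzer B/G FRET substrate addition.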

[12] = target: Estrogen receptor beta (Homo sapiens) (UniProt Q92731); test: qHTS assay to identify small molecule antagonists of the estrogen receptor beta (ER-beta) signaling pathway (AID 1259378; active means well fitted inhibition curve with a large enough effect in the signal ratio in the repeat runs, not every such curve was filed as active; the % refers to the signal ratio)
In short: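 ER-beta-UAS-bla HEK293T (GripTite) cells in 2% charcoal-stripped FBS medium were preincubated 6 hr at 37C, dosed with compound, then stimulated with 1 nM E2 (final) for 16 hr; beta-lactamase reporter read by B/G FRET fluorescence after 2 hr substrate loading.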

[13] = qHTS assay to identify small molecule agonists of the androgen receptor (AR) signaling pathway in the presence of an antagonist - cell viability counter screen (AID 1259379);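 further: MDA-kb2 human breast cancer cells carrying an MMTV luciferase reporter; series mostly up to about 92 µM; nearly all actives have a fitted effect of over 25% in size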
In short: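 In MDA-kb2 cells (human breast carcinoma, MMTV-luciferase), compounds at 15 concentrations plus 3.0uM nilutamide; 16 hr, 37C, 0% CO2; CellTiter-Fluor fluorescence read for viability.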

[14] = qHTS assay to identify small molecule agonists of the estrogen receptor beta (ER-beta) signaling pathway - cell viability counter screen (AID 1259380); further: nearly all actives have a fitted effect of over 30% in size
In short: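 Viability of ER-beta-UAS-bla HEK293T cells was determined by CellTiter-Glo luminescence following 16 hr treatment with test compounds at 37C.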

[15] = qHTS assay to identify small molecule antagonists of the estrogen receptor beta (ER-beta) signaling pathway - cell viability counter screen (AID 1259382); further: series mostly up to about 92 µM; nearly all actives have a fitted effect of over 55% in size
In short: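 Tox21 10K library tested in qHTS format on ER-beta-bla HEK293T cells stimulated with 1nM E2; 16 hr treatment at 37C. Same-well CellTiter-Glo luminescence served as the cell viability measure.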

[16] = target: Estrogen receptor (Homo sapiens) (UniProt P03372); test: qHTS assay to identify small molecule agonists of the estrogen receptor alpha (ER-alpha) signaling pathway in the presence of an antagonist (AID 1259383; calls by dose curve; further: top concentration of the series differs between compounds; nearly all actives have a fitted effect of over 15% in size)
In short: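 In VM7Luc4E2 cells, 4,000 per well, compounds at 15 concentrations were co-incubated 22hr at 37C with 10.0nM final ICI-182,780. Luminescence from the stably transfected 4×ERE-luciferase reporter was recorded 30min after ONE-Glo addition.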

[17] = qHTS assay to identify small molecule agonists or antagonists of the thyroid stimulating hormone receptor (TSHR) signaling pathway - wild type cell line counter screen (AID 1259384; calls by dose curve)
In short: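 Wild-type HEK293 cells were plated 18 h at 37 C/5% CO2, pin-dosed with compound plus Ro20-1724 medium, held 30 min at room temperature, then given cAMP-d2 and anti-cAMP-cryptate; fluorescence was read after 1 h. Fifteen concentrations, triplicate.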

[18] = target: Thyrotropin receptor (Homo sapiens) (UniProt P16473); test: qHTS assay to identify small molecule antagonists of the thyroid stimulating hormone receptor (TSHR) signaling pathway (AID 1259385; calls by dose curve; further: nearly all actives have a fitted effect of over 20% in size)
Thyrotropin receptor (Homo sapiens), sequence (P16473 whole entry, looked up): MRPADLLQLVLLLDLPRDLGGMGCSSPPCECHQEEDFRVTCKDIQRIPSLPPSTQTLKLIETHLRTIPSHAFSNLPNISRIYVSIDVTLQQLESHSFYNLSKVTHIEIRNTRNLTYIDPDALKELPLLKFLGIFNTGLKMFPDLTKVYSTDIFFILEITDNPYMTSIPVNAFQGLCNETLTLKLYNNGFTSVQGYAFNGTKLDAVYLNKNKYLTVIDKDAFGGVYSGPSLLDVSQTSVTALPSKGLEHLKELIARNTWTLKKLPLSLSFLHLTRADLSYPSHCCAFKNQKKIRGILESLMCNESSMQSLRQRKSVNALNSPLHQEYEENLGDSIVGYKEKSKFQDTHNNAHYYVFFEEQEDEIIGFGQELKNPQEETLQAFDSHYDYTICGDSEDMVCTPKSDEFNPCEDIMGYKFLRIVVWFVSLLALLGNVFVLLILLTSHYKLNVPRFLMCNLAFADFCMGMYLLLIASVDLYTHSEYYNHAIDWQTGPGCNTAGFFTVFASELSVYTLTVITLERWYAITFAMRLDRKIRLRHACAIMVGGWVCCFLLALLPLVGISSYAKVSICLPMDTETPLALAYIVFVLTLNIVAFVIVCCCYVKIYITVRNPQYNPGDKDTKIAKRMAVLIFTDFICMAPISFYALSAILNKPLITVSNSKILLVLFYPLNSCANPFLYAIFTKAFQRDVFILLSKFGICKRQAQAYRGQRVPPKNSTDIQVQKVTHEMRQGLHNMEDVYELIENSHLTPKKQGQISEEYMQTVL
In short: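 TSHR-HEK293 cells were plated and held 18 h at 37C/5% CO2, then given compound plus Ro20-1724 and stimulated with TSH at 1.5 ng/mL final. After 30 min at room temperature, cAMP was detected with cAMP-d2/anti-cAMP-cryptate (1 h) by fluorescence.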

[19] = target: Androgen receptor (Homo sapiens) (UniProt P10275); test: qHTS assay to identify small molecule antagonists of the androgen receptor (AR) signaling pathway using the MDA cell line in the presence of 0.5 nM R1881 (AID 1259243); further: nearly all actives have a fitted effect of over 50% in size
Androgen receptor (Homo sapiens), sequence (P10275 whole entry, looked up): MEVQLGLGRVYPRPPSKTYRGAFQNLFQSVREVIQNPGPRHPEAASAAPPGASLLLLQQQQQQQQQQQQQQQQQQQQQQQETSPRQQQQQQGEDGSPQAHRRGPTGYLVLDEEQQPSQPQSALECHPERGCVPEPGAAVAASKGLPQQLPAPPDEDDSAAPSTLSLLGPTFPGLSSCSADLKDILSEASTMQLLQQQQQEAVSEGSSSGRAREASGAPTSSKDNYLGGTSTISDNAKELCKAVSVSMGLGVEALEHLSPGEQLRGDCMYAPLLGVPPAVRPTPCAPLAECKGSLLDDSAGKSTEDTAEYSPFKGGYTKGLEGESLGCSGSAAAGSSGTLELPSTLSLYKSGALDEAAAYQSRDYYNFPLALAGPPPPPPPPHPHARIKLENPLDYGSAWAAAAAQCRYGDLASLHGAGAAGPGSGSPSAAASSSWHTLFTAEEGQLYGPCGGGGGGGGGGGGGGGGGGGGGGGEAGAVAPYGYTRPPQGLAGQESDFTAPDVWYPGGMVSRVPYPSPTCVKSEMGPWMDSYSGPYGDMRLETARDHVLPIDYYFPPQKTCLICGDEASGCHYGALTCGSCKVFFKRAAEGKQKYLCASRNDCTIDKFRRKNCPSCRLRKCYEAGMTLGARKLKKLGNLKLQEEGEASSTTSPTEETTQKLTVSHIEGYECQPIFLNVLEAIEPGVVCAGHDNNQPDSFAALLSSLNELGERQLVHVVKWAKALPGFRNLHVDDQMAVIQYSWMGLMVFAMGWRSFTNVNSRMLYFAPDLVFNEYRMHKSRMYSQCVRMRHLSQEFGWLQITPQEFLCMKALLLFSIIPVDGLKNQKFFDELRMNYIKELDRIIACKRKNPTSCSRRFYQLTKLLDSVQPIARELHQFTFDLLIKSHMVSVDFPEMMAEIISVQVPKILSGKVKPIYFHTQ
In short: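 Inhibition of R1881 (0.5 nM final) induced reporter signal was measured in human MDA-kb2 cells; note the MMTV promoter also responds to GR. Exposure lasted 16 hr at 37C.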

[20] = target: Androgen receptor (Homo sapiens) (UniProt P10275); test: qHTS assay to identify small molecule agonists of the androgen receptor (AR) signaling pathway in the presence of an antagonist (AID 1259381; calls by dose curve; further: nearly all actives have a fitted effect of over 15% in size)
In short: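 Here, 15-concentration compound series were pin-transferred onto MDA-kb2 MMTV-luciferase cells already dosed with nilutamide (3.0uM final). After 16hr at 37C, ONE-Glo was added and luminescence read 30min later at room temperature.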

CCS(=O)(=O)C(C)(C)S(=O)(=O)CC
outcome [1]: inactive
outcome [2]: inactive
Potency [3]: inactive
outcome [4]: inactive
Potency [5]: inactive
outcome [6]: inactive
Potency [7]: inactive
Potency [8]: inactive
outcome [9]: inactive
Potency [10]: inactive
outcome [11]: inactive
Potency [12]: inactive
Potency [13]: inactive
Potency [14]: inactive
Potency [15]: inactive
Potency [16]: inactive
Potency [17]: inactive
Potency [18]: inactive

CC(COc1ccc(Oc2ccccc2)cc1)Oc1ccccn1 (stereo unspecified)
outcome [1]: inactive
outcome [2]: inactive
Potency [19]: inactive
outcome [6]: inactive
Potency [7]: inactive
outcome [9]: inactive
Potency [10]: inactive
outcome [11]: inactive
Potency [12]: inactive
Potency [13]: inactive
Potency [20]: inactive
Potency [15]: inactive
Potency [17]: inactive

OC(Cn1cncn1)(c1ccc(F)cc1)c1ccccc1F (stereo unspecified)
outcome [1]: inactive
outcome [2]: inactive
Potency [3]: inactive
Potency [5]: inactive
outcome [6]: inactive
Potency [7]: inactive
Potency [8]: inactive
outcome [9]: inactive
Potency [10]: inactive
outcome [11]: inactive
Potency [12]: inactive
Potency [13]: inactive
Potency [15]: inactive
Potency [16]: inactive
Potency [18]: inactive

COc1cc(OC)nc(Oc2cccc(Oc3nc(OC)cc(OC)n3)c2C(=O)O)n1
outcome [1]: inactive
outcome [2]: inactive
Potency [19]: inactive
Potency [5]: inactive
outcome [6]: inactive
Potency [7]: inactive
outcome [9]: inactive
outcome [11]: inactive
Potency [12]: inactive
Potency [13]: inactive
Potency [14]: inactive
Potency [20]: inactive
Potency [15]: inactive

CCSC(=O)N(CC)C1CCCCC1
outcome [1]: inactive
outcome [2]: inactive
Potency [3]: inactive
Potency [5]: inactive
outcome [6]: inactive
Potency [7]: inactive
Potency [8]: inactive
outcome [9]: inactive
Potency [10]: inactive
Potency [13]: inactive
Potency [14]: inactive
Potency [15]: inactive
Potency [16]: inactive
Potency [18]: inactive

CC1=C(C(=O)Nc2ccccc2)S(=O)(=O)CCO1
outcome [1]: inactive
outcome [2]: inactive
Potency [3]: 48.5 µM (active)
Potency [5]: inactive
outcome [6]: inactive
Potency [7]: 21.7 µM (active)
Potency [8]: 27.3 µM (active)
outcome [9]: inactive
Potency [10]: 3.06 µM (active)
Potency [13]: inactive
Potency [14]: inactive
Potency [15]: inactive
Potency [16]: inactive
Potency [18]: inactive

Nc1cc(Cl)ccc1O
outcome [1]: inactive
outcome [2]: inactive
Potency [3]: inactive
Potency [5]: inactive
outcome [6]: inactive
Potency [7]: 59.1 µM (active)
Potency [8]: 29.6 µM (active)
outcome [9]: inactive
Potency [10]: 1.67 µM (active)
Potency [13]: inactive
Potency [15]: inactive
Potency [16]: inactive
Potency [17]: inactive
Potency [18]: inactive

— PubChem BioAssay (Tox21)
